{
  "source": "PubChem BioAssay AID624115",
  "about": "(Johns Hopkins Ion Channel Center, 2012)",
  "note": "Screen size: about 4,000 compounds; about 350 (8.8%) were called active.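 Rule for the calls: active = calcium fluorescence ratio at least three times the spread of buffer wells, meaning a non-specific response in parental cells; inactive = the rest.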 The full list was thinned out, with actives kept by preference.",
  "data": [
    {"test": "nonspecific Ca2+ signal without MrgX1 expression – cell-based, Fluo-4 calcium flux, duplicate, agonist mode, counter-screen for MrgX1 agonist project, primary screen (AID 624115)", "settings": "parental HEK293, Fluo-4 calcium fluorescence (FDSS), at 10 µM; hits give high values", "values": [
      {"smiles": "CCCCC(=O)N/N=C/c1c(O)n(CC)c(=S)n(CC)c1=O", "fluorescence ratio F(max-min)/F0": "78.9 (active)"},
      {"smiles": "O=C(CCN1CCCCC1)NCC(=O)Nc1ccc(Br)cc1C(=O)c1ccccc1", "fluorescence ratio F(max-min)/F0": "inactive"},
      {"smiles": "CCCCCn1c(=O)c(C(=O)NCc2ccccc2)c(O)c2ccccc21", "fluorescence ratio F(max-min)/F0": "inactive"},
      {"smiles": "C=CCN1C(=O)C2(C(C(=O)OCC)=C(N)Oc3c2c(=O)oc2ccccc32)c2ccccc21", "note": "(stereo not given)", "fluorescence ratio F(max-min)/F0": "inactive"},
      {"smiles": "COc1ccc(S(=O)(=O)NCc2ccc(C(=O)N3CCC4(CC3)OCCO4)cc2)cc1", "fluorescence ratio F(max-min)/F0": "inactive"}
    ]}
  ]
}
